# Most compounds without a hit are left out; they make up all but 1.8% or so of the library.
# PKD1 inh – blocks activity of human protein kinase D1 | inhibition, % (no concentration beside the values) | 200,000 tested, 0.056% active | Q15139 | PKD1 kinase fluorescence polarization assay
# HDAC3 inh – human HDAC3 inhibition; recombinant HDAC3, fluorogenic peptide/trypsin coupled, fluorescence; AID 2718; 320,000 tested, 0.15% active; O15379; inhibition, % at 8.3 µM; in the data active means inhibition above about 26%, passing the limit was not always enough
# DSG3 Ab inh – inhibitors of pemphigus antibody binding to human desmoglein-3; 310,000 tested, 0.48% active; DSG3-coupled beads, scFv-anti-DSG3-GFP binding, flow cytometry; active compounds read low; P32926; binding (percent of control), % at 10 µM;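 active means binding more than 3 SD below its plate's average and above zero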;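 further: hits lower antibody fragment binding to DSG3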
# LANA-H2B inh – blocks KSHV LANA binding to histone H2A/H2B; Q9QR71; 320,000 tested, 0.6% active; inhibition, % (test concentration not listed); cell-free LANA-H2A/H2B peptide, fluorescence polarization; AID 2629; in the data active means inhibition mostly above about 10%, no sharp cut-off; inactive means mostly below about 6.7%
# GRK2 inh – human GRK2 inhibition via aptamer displacement | bead flow cytometry, FAM-aptamer displacement from GRK2 | inhibition of aptamer binding, % at 10 µM | 330,000 tested, 0.59% active | AID 488847;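 active means inhibition of aptamer binding above 40%, roughly 3 SD of noise, on plates passing a quality check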;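 further: median bead fluorescence of bound FAM aptamer so fluorescent compounds give negative values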
# VLA-4 inh – inhibition in a human VLA-4 binding assay; VLA-4 expressing cells, ligand binding flow cytometry; 330,000 tested, 0.2% active; inhibition, % (about 7 µM as worked out from the volumes in the protocol); P13612; AID 2557
# Target sequence (P13612 whole entry, looked up): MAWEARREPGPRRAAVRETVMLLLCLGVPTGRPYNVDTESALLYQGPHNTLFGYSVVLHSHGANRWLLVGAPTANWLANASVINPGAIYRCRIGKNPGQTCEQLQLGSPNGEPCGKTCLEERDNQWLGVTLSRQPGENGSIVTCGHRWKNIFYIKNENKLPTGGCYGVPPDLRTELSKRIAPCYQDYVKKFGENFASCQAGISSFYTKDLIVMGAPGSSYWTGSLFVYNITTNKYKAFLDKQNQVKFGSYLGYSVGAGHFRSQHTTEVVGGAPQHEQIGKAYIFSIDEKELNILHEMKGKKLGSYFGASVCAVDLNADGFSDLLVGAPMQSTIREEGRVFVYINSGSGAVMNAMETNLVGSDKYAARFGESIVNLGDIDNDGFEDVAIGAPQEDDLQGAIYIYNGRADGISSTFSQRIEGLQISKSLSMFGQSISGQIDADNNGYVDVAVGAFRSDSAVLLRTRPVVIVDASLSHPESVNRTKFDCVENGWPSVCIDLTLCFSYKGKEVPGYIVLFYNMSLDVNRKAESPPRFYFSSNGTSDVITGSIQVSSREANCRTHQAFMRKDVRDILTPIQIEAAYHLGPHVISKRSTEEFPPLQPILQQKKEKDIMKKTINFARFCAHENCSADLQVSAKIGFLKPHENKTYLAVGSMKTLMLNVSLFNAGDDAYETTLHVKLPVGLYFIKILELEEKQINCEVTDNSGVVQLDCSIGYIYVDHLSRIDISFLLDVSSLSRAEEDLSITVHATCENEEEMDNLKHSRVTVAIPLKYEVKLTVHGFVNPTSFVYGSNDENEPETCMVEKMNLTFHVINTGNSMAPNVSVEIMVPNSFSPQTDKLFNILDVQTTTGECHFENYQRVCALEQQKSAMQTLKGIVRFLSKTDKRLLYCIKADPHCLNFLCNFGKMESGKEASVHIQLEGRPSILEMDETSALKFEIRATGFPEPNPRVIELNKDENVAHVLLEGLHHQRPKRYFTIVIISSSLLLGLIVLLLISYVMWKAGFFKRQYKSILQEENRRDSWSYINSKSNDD
# GRK2 CP1 – human GRK2 inhibition confirmation, cherry pick 1 | shares compounds with GRK2 inh | bead-bound GRK2, FAM-aptamer displacement, flow cytometry | aptamer displacement, % at 10 µM | 2,000 tested, 4% active;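 active means aptamer displacement above 40%, near three times the noise of non-fluorescent compounds, on plates passing quality checks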;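 further: negative values mostly reflect intrinsic compound fluorescence rather than true enhancement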
# Aptamer quench 1 – fluorescent aptamer quenching in GRK2 counter-screen dose response. shares compounds with GRK2 inh. Fluorescent RNA aptamer beads, flow cytometry; active compounds read high. fluorescence change (kMESF span), kMESF (concentration not given with the values). 110 tested, under 10 active. AID 504521;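 active means compounds whose bead fluorescence drops by more than 37 kMESF across the dose range, marking them as dye quenchers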
# Aptamer quench SP – counter-screen for GRK2 aptamer inhibitors: fluorescent aptamer quenchers | Carboxyfluorescein RNA aptamer on beads, flow cytometry quenching; active compounds read low | fluorescence response (% of DMSO), % at 10 µM | 2,000 tested, under 10 active | AID 504580 | shares compounds with GRK2 inh;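 active means compounds that quench the bead-bound fluorescent RNA probe, cutting fluorescence to under half of the solvent control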;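 further: counterscreen run without GRK2 so only probe quenching by compound is measured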
# * hit, by the source's call; x = not tested or not shown. Unless noted, no stated cut-off is given here; in the data, active means inhibition above about 50%; inactive means the rest.
SMILES,PKD1 inh,HDAC3 inh,DSG3 Ab inh,LANA-H2B inh,GRK2 inh,VLA-4 inh,GRK2 CP1,Aptamer quench SP,others
Cc1ccccc1-c1nc(CS(=O)(=O)CC(=O)NCc2ccco2)c(C)o1,x,4,114,-2,4,-1,x,x,
O=Cc1ccc(Oc2nc(Cl)ncc2F)cc1,x,1,124,-2,39,0,12,91,
CCCCCCOC(=O)CCc1c(C)nc(N)[nH]c1=O,1,-3,x,-2,0,-8,x,x,
CCOC(=O)c1c(C)[nH]c(C(=O)COC(=O)COc2ccc(OC)cc2)c1C,-2,1,88,1,70*,8,2,96,
COc1ccc(NC(=O)C2CCCN(S(C)(=O)=O)C2)cc1OC (stereo unspecified),x,-7,98,-2,1,15,x,x,
Cc1ccc(C2=NN(C(=O)CCC(=O)O)C(c3cn(-c4ccccc4)nc3-c3ccc(C)cc3)C2)cc1 (stereo unspecified),1,4,104,2,7,26,0,103,
O=C(Nc1ccc2c(c1)C(=O)OC2)c1ccc(Cl)cc1,x,-6,x,8,7,1,x,x,
CCc1ccc(-c2nc(CS(=O)CC(=O)O)c(C)o2)cc1 (stereo unspecified),x,4,101,1,5,7,x,x,
Cc1nc(CN(C)C(=O)C2CCC(=O)N(CCc3cccc(F)c3)C2)cs1 (stereo unspecified),x,1,101,3,1,14,x,x,
COc1ccc(N2Cc3cccc(C(=O)O)c3C2=O)cc1,-6,x,100,-3,61*,3,32,97,
CCNC(=O)N1CCOCC1,-12,0,103,1,45*,40,-6,100,
COc1ccc(C[C@H]2c3cc(O)c(OC)cc3CC[N+]2(C)[O-])cc1O (stereo partly specified),x,-2,99,-5,1,33,x,x,
O=c1[nH]c(O)c(C=Nc2ccc(Cl)cc2Cl)c(=O)[nH]1,x,x,101,x,x,x,x,x,
COc1ccc(OCC(=O)N2CCN(c3nnc(-c4ccc(C)cc4)c4ccccc34)CC2)cc1,x,11,x,-2,54*,-6,1,91,
O=C(Nc1ccc(F)cc1F)N1CCN(CCc2ccccc2)CC1,x,-9,103,-3,0,0,x,x,
O=C(CCC(=O)c1ccccc1)Nc1ccc(C(=O)O)cc1,x,1,114,-3,1,1,x,x,
Cn1c(=S)n(CCC(=O)O)c2ccccc21,-1,3,104,-1,15,-4,-1,98,
Cc1ccsc1C(=O)NCCC(c1ccccc1)c1ccccc1,-2,-2,109,-1,1,5,x,x,
Cc1ccc(CCNC(=O)CC(C)CC2=NS(=O)(=O)c3ccccc3N2)cc1 (stereo unspecified),x,-4,x,4,65*,14,-3,95,
O=C1[C@@H]2Cc3c([nH]c4ccccc34)C(c3ccccc3)N2C(=O)CN1C1CCN(Cc2ccccc2)CC1 (stereo partly specified),x,3,99,-4,0,0,-2,112,
O=C(CCN1CCCCC1)N1CCc2c([nH]c3ccccc23)C1c1cccnc1 (stereo unspecified),x,x,91,x,x,x,-3,105,
CN1C2=CC=CC=CC2=[N+](C)C12C([N+](=O)[O-])=CC(=[N+]([O-])[O-])C=C2[N+](=O)[O-] (stereo unspecified),x,-1,93,-2,48*,16,3,100,
CCC1CCCCN1Cc1nc2c(c(=O)n(C)c(=O)n2C)n1CC(C)C (stereo unspecified),x,-3,89,2,0,13,4,97,

# Screening results as filed in PubChem BioAssay.
